# According to paper PMC7862700, “An all-to-all approach to the identification of sequence-specific readers for epigenetic DNA modifications on cytosine”:
# What was measured:
# Assay in all cases: DAPPL (digital affinity profiling via proximity ligation, sequencing); 10 mM Tris-HCl pH 7.5, 50 mM NaCl, 1 mM DTT, 4% glycerol, room temperature, 30 min; GST-TFs on glutathione beads, 16-mer random dsDNA library, 0.1% formaldehyde crosslink after washing; high values mean tight binding
# [1] = target: T1, FLI1 (Homo sapiens, UniProt Q01543 1-452); conditions: protein: recombinant; tags: N-terminal GST; dsDNA, one strand shown
# T1 sequence: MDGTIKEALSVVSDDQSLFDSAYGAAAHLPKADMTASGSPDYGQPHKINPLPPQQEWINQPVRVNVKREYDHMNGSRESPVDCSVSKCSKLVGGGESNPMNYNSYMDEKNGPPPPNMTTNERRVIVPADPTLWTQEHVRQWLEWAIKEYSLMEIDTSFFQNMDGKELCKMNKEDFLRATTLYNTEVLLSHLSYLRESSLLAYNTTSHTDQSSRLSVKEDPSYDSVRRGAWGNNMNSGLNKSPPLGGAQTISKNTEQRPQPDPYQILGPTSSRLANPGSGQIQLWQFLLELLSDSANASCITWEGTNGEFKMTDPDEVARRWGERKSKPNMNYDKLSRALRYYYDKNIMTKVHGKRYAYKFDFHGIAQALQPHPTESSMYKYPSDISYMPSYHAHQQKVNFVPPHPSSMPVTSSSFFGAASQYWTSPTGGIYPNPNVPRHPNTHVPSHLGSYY
# In short: (§1)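 Human transcription factors fused to GST were expressed in yeast, captured on glutathione beads, given DNA barcodes and pooled with a GST-only negative control. Pools were incubated with 200 nmole of a 16-mer random double-stranded DNA library in Tris/NaCl/DTT/glycerol buffer at room temperature for 30 min. They were then washed, crosslinked with 0.1% formaldehyde, proximity-ligated (BsaI/T4 ligase, 1 h, 37 °C), PCR-amplified and sequenced on an Illumina NextSeq500. Binding signal is each 6-mer's read frequency for a factor divided by its frequency for the GST control.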
# [2] = target: T2, ELK1 (Homo sapiens, UniProt P19419 1-428); conditions: protein: recombinant; tags: N-terminal GST; dsDNA, one strand shown
# T2 sequence: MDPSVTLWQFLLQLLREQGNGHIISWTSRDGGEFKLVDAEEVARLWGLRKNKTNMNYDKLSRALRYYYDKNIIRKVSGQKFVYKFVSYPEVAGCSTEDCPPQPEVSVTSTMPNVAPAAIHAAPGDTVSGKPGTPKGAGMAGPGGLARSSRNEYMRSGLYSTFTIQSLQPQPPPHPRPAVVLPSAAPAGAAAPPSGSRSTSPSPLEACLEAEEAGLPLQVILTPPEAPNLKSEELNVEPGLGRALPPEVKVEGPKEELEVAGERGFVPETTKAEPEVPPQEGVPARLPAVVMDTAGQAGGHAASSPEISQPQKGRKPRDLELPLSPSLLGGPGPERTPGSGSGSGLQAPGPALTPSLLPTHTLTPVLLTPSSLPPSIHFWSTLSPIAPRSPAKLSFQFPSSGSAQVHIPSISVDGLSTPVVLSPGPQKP
# In short: as §1
# [3] = target: T3, GABPA (Homo sapiens, UniProt Q06546 1-454); conditions: protein: recombinant; tags: N-terminal GST; dsDNA, one strand shown
# T3 sequence: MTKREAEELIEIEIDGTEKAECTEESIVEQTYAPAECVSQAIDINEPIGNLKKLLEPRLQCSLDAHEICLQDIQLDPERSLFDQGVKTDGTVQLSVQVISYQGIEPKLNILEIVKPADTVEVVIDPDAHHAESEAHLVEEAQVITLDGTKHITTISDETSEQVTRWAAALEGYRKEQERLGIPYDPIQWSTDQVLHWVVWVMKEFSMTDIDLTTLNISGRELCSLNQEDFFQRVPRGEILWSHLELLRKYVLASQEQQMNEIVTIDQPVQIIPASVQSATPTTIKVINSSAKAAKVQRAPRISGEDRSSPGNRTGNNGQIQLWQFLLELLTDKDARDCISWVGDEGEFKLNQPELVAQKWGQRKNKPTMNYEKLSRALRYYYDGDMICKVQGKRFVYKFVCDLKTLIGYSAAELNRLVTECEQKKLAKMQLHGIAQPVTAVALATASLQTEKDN
# In short: as §1
# [4] = target: T4, ERG (Homo sapiens, UniProt P11308 1-479); conditions: protein: recombinant; tags: N-terminal GST; dsDNA, one strand shown
# T4 sequence: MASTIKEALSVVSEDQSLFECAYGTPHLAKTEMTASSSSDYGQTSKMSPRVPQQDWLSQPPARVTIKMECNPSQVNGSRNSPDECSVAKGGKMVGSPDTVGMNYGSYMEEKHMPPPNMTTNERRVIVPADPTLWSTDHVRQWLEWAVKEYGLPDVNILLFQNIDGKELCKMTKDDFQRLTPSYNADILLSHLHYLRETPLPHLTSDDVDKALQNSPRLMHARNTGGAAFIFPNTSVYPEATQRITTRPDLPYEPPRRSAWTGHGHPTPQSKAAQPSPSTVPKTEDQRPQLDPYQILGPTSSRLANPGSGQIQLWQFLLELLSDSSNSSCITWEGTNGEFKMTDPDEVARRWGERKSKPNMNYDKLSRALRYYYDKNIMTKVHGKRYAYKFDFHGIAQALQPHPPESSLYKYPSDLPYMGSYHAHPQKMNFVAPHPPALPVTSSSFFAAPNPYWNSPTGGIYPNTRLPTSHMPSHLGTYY
# In short: as §1
# [5] = target: ELF1 (Homo sapiens, UniProt P32519 1-619); conditions: protein: recombinant; tags: N-terminal GST; dsDNA, one strand shown
# In short: as §1
# [6] = target: T5, EHF (Homo sapiens, UniProt Q9NZC4 1-300); conditions: protein: recombinant; tags: N-terminal GST; dsDNA, one strand shown
# T5 sequence: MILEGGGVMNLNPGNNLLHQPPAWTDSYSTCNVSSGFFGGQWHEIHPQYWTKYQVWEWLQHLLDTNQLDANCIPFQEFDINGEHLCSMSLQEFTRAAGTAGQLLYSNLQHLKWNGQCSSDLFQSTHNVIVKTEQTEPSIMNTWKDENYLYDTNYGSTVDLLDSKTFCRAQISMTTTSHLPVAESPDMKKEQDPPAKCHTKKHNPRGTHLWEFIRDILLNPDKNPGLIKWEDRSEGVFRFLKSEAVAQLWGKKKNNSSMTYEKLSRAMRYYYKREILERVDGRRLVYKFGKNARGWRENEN
# In short: as §1
# [7] = target: SPI1 (Homo sapiens, UniProt P17947 1-270); conditions: protein: recombinant; tags: N-terminal GST; dsDNA, one strand shown
# In short: as §1
# [8] = target: SPIB (Homo sapiens, UniProt Q01892 1-262); conditions: protein: recombinant; tags: N-terminal GST; dsDNA, one strand shown
# In short: as §1
# [9] = target: T6, ELK3 (Homo sapiens, UniProt P41970 1-407); conditions: protein: recombinant; tags: N-terminal GST; dsDNA, one strand shown
# T6 sequence: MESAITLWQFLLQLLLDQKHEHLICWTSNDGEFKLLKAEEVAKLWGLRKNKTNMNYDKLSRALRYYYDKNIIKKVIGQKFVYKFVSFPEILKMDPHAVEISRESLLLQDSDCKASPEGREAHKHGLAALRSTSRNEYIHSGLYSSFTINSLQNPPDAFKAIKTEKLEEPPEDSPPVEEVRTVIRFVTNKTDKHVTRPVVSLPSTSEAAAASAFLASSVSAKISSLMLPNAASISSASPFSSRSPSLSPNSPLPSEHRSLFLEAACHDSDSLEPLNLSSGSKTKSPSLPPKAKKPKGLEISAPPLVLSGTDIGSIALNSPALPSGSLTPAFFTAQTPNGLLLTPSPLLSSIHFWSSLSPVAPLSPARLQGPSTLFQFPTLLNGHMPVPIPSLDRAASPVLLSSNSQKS
# In short: as §1
# [10] = target: T7, FEV (Homo sapiens, UniProt Q99581 1-238); conditions: protein: recombinant; tags: N-terminal GST; dsDNA, one strand shown
# T7 sequence: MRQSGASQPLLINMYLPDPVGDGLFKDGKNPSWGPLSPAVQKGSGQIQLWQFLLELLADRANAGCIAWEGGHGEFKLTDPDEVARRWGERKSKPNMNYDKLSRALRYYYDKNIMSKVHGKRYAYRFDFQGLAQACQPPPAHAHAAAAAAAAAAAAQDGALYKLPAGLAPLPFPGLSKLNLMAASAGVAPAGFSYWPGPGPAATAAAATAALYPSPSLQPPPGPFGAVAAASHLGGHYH
# In short: as §1
# [11] = target: ETV5 (Homo sapiens, UniProt P41161 1-510); conditions: protein: recombinant; tags: N-terminal GST; dsDNA, one strand shown
# In short: as §1
# [12] = target: HSF1 (Homo sapiens, UniProt Q00613 1-529); conditions: protein: recombinant; tags: N-terminal GST; chain copies: 3; dsDNA, one strand shown
# In short: as §1
# [13] = target: T8, SPIC (Homo sapiens, UniProt Q8N5J4 1-248); conditions: protein: recombinant; tags: N-terminal GST; dsDNA, one strand shown
# T8 sequence: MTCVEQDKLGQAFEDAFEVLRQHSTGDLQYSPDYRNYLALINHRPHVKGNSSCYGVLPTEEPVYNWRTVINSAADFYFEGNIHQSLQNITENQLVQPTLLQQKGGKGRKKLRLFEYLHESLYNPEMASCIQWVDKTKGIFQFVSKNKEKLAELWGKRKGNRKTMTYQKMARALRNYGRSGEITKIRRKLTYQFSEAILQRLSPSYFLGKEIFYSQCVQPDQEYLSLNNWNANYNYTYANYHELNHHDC
# In short: as §1
# [14] = target: ELF4 (Homo sapiens, UniProt Q99607 1-663); conditions: protein: recombinant; tags: N-terminal GST; dsDNA, one strand shown
# In short: as §1
# [15] = target: T9, ELK4 (Homo sapiens, UniProt P28324-2 1-405); conditions: protein: recombinant; tags: N-terminal GST; dsDNA, one strand shown
# T9 sequence: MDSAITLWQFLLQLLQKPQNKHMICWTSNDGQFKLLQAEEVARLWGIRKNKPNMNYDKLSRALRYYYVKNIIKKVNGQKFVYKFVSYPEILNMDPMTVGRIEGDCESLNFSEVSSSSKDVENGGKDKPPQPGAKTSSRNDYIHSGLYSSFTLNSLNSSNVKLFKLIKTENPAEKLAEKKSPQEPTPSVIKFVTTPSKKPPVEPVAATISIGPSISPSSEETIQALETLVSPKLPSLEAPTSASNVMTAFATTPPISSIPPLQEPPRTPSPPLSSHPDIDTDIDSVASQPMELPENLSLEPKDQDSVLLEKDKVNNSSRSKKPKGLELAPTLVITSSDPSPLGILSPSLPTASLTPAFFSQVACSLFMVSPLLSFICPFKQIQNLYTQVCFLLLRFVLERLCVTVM
# In short: as §1
# [16] = target: T10, ETV2 (Homo sapiens, UniProt O00321 1-342); conditions: protein: recombinant; tags: N-terminal GST; dsDNA, one strand shown
# T10 sequence: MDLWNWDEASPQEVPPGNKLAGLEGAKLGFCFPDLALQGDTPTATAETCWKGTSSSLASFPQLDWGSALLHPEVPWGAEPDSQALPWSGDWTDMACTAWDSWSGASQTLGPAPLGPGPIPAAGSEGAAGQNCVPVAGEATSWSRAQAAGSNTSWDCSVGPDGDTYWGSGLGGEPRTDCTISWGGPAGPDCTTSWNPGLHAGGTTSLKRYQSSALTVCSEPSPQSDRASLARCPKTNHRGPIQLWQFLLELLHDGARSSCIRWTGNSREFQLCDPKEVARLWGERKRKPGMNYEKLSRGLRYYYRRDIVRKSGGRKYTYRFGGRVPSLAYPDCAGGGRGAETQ
# In short: as §1
# [17] = target: T11, ELF3 (Homo sapiens, UniProt P78545 1-371); conditions: protein: recombinant; tags: N-terminal GST; dsDNA, one strand shown
# T11 sequence: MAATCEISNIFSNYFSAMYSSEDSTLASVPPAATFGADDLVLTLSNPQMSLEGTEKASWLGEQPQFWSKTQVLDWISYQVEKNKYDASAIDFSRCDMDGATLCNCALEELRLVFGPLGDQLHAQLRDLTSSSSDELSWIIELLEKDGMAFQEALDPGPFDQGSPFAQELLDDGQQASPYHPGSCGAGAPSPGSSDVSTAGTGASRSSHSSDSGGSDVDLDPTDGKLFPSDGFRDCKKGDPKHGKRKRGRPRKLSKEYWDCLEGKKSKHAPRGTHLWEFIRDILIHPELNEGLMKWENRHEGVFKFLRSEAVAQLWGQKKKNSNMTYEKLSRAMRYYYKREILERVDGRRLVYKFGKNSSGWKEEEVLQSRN
# In short: as §1
# [18] = target: CRX (Homo sapiens, UniProt O43186 1-299); conditions: protein: recombinant; tags: N-terminal GST; dsDNA, one strand shown
# In short: as §1
# [19] = target: ETV1 (Homo sapiens, UniProt P50549 1-477); conditions: protein: recombinant; tags: N-terminal GST; dsDNA, one strand shown
# In short: as §1
# Sequence of SPIB (Q01892 whole entry): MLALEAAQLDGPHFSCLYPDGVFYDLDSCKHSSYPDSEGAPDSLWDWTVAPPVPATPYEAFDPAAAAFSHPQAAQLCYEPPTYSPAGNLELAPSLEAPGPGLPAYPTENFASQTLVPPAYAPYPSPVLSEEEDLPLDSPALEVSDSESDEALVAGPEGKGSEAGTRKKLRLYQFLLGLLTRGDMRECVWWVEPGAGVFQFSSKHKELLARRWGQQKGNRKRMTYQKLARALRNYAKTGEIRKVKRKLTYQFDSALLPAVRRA
# Sequence of ELF1 (P32519 whole entry): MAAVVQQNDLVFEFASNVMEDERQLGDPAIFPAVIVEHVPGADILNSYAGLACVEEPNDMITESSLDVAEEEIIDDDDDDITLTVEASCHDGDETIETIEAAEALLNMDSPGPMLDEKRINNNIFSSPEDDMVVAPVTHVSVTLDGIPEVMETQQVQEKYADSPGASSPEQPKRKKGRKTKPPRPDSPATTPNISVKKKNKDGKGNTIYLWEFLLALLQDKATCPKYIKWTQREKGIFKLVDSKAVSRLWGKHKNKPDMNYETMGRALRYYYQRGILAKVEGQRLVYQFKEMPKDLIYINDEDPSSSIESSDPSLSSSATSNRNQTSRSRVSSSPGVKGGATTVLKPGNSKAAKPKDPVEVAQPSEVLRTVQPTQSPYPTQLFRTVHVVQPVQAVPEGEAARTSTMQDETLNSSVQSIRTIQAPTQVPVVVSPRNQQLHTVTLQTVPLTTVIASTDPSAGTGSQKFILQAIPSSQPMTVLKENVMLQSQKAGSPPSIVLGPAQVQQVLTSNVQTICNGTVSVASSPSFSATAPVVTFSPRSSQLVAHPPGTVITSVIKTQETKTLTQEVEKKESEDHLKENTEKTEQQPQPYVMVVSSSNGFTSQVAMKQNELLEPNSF
# Sequence of ELF4 (Q99607 whole entry): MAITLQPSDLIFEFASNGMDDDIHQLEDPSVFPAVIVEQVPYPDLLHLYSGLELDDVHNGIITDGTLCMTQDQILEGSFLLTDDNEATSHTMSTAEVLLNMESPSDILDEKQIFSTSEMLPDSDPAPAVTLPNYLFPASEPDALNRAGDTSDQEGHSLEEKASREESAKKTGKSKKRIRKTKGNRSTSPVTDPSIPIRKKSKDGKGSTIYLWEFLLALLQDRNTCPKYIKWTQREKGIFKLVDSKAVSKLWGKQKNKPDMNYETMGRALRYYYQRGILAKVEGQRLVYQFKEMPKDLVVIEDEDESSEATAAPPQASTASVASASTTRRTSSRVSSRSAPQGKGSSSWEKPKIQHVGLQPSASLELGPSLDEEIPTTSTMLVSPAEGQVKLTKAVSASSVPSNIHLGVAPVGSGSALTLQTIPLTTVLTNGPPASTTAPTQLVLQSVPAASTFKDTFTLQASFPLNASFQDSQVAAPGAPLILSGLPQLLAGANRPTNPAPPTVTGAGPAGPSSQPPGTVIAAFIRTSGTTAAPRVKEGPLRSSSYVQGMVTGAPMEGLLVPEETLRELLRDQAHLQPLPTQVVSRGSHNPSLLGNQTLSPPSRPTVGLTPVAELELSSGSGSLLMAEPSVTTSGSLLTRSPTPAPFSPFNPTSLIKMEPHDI
# Sequence of CRX (O43186 whole entry): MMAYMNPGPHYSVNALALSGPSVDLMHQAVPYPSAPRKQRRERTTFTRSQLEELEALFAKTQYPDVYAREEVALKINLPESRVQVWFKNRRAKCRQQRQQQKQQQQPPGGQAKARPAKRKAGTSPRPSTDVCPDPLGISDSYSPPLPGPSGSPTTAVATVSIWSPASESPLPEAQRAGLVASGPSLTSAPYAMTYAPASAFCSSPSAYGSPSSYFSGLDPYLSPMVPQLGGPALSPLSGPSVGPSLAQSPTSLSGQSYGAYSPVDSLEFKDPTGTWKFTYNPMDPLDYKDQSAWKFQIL
# Sequence of ETV5 (P41161 whole entry): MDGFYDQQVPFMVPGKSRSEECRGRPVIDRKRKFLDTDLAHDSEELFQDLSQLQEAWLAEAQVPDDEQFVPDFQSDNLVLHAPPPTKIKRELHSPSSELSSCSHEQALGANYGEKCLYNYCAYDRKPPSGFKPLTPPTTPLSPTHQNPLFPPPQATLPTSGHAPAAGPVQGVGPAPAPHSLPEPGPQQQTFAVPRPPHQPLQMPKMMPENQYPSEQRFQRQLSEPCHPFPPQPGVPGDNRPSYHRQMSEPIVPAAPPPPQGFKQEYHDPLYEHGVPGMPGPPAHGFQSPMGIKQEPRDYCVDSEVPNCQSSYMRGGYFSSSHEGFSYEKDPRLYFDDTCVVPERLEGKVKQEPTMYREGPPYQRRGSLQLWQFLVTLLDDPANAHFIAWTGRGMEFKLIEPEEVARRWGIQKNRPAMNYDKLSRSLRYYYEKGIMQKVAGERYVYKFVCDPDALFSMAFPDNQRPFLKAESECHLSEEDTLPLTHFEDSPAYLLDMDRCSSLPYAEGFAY
# Sequence of ETV1 (P50549 whole entry): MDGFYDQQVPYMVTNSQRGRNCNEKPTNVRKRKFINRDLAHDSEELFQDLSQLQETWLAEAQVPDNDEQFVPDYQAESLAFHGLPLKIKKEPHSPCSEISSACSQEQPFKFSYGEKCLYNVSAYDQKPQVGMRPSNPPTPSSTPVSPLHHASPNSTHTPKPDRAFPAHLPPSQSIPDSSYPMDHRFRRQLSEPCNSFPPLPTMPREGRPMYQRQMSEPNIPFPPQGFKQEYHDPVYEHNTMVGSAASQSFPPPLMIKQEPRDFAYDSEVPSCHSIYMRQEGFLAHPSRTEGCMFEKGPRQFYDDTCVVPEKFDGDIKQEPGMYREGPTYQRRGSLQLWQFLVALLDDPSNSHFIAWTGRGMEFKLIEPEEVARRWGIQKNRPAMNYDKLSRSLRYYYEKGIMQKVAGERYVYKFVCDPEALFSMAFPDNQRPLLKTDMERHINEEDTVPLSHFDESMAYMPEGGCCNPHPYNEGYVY
# Sequence of HSF1 (Q00613 whole entry): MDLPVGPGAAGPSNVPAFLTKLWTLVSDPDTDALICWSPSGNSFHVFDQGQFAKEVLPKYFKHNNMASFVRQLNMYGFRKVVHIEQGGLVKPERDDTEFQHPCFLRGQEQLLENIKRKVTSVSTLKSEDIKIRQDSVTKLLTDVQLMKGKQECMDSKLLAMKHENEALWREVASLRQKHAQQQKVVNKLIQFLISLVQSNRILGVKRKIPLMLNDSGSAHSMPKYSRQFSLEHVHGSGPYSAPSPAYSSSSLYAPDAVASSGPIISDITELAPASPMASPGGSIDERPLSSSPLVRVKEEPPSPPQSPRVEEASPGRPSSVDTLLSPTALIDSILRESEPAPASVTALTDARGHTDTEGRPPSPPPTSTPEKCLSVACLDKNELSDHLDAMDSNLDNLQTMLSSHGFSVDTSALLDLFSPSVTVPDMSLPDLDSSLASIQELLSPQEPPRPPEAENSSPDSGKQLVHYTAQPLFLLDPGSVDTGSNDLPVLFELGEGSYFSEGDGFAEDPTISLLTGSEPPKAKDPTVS
sequence,measurement,setting,value
TATTAA,binding signal,[1],"1.17 fold enrichment (6-mer frequency, TF over GST control)"
same,binding signal,[2],"1.13 fold enrichment (6-mer frequency, TF over GST control)"
same,binding signal,[3],"1.16 fold enrichment (6-mer frequency, TF over GST control)"
same,binding signal,[4],"1.12 fold enrichment (6-mer frequency, TF over GST control)"
same,binding signal,[5],"1.22 fold enrichment (6-mer frequency, TF over GST control)"
same,binding signal,[6],"1.09 fold enrichment (6-mer frequency, TF over GST control)"
same,binding signal,[7],"1.06 fold enrichment (6-mer frequency, TF over GST control)"
same,binding signal,[8],"1.23 fold enrichment (6-mer frequency, TF over GST control)"
same,binding signal,[9],"1.2 fold enrichment (6-mer frequency, TF over GST control)"
same,binding signal,[10],"1.14 fold enrichment (6-mer frequency, TF over GST control)"
same,binding signal,[11],"1.13 fold enrichment (6-mer frequency, TF over GST control)"
same,binding signal,[12],"1.82 fold enrichment (6-mer frequency, TF over GST control)"
same,binding signal,[13],"1.12 fold enrichment (6-mer frequency, TF over GST control)"
same,binding signal,[14],"1.16 fold enrichment (6-mer frequency, TF over GST control)"
same,binding signal,[15],"1.02 fold enrichment (6-mer frequency, TF over GST control)"
same,binding signal,[16],"1.09 fold enrichment (6-mer frequency, TF over GST control)"
same,binding signal,[17],"1.06 fold enrichment (6-mer frequency, TF over GST control)"
same,binding signal,[18],"2.83 fold enrichment (6-mer frequency, TF over GST control)"
same,binding signal,[19],"1.14 fold enrichment (6-mer frequency, TF over GST control)"
